A selection: hits, their analogues and other compounds. The true share with any hit is near 2.1%.
aSyn rescue = qHTS of alpha-syn Inhibitors; Yeast expressing alpha-synuclein, growth rescue, BacTiter-Glo, 24 h; Potency, µM (series often up to 46.1 µM), for the others: at the highest dose growth rescue (activation), most hits filed as activators; 0.14% of 370,000 active; AID 652106, 2013; further: % of control where 0% means no effect; nearly all actives have a fitted effect of over 65% in size
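Readout is rescue of growth in alpha-synuclein-expressing yeast, so inhibitors of toxicity appear as activators. Growth after 24 hr at 30 deg C in galactose medium is quantified by luminescence.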
TDP43 rescue = qHTS of TDP-43 Inhibitors. TDP-43 expressing yeast growth rescue, BacTiter-Glo, 24 h. Potency, µM (series often up to 46.1 µM), without a hit: at the highest dose growth rescue (activation), most hits filed as activators. 1.8% of 410,000 active; further: % of control where 0% means no effect; nearly all actives have a fitted effect of over 50% in size
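Readout is BacTiter-Glo luminescence of cell growth, so inhibitors register as activators. TDP-43-expressing yeast at OD600=0.02 in galactose medium, after raffinose pregrowth to mid-log, were incubated with compound for 24 hr at 30 deg C.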
Abeta rescue = qHTS for compounds that reverse cellular toxicity of Amyloid beta (A-beta) peptide in yeast: Primary Screen | yeast expressing A-beta42, growth rescue, OD600, 48 h; response scale: 0% DMSO, 100% iron-clioquinol control | Potency, µM (top dose mostly 46.1 µM), hits mostly activators | 0.063% of 410,000 active | AID 1347071, 2019; further: nearly all actives have a fitted effect of over 55% in size
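Growth rescue measured by 600 nm absorbance after 48 h yeast culture at 30 C with compound. Values normalized between DMSO and an equimolar ferric chloride plus clioquinol control.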
FUS suppressor = qHTS for Suppressors of FUS Proteinopathy: Primary screen using FUS-linked yeast assay; S. cerevisiae FUS-expressing, growth rescue, OD600, 24 h; Potency, µM (top dose mostly 76.6 µM), usual class: activators; 0.24% of 390,000 active; AID 1347120, 2019;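 further: plate controls were DMSO vehicle for no effect and reference control for full effect; nearly all actives have a fitted effect of over 55% in size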
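Galactose (2%) drives FUS expression in yeast precultured in raffinose; seeding density OD 0.005. Test compounds incubated 24hr at 30C and 99% humidity before absorbance at 600 nm was measured.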
The depositor's hits bear a star; i = inactive; ? = inconclusive; . = no result given; ! = a repeat was not active; [ ] = remark or other dose. The call rests on the fitted dose curve; in most records, active means well fitted curve in the direction sought with a large enough effect; inconclusive means small, poorly fitted or top-dose-only effect, or another doubt; inactive means no such curve, though single readings can be large; an effect the other way counts as inactive or inconclusive. Potency means the concentration at half of the fitted maximal effect.

SMILES | aSyn rescue | TDP43 rescue | Abeta rescue | FUS suppressor
Cc1cc(SCC(=O)N(C)C2CCCCC2)nc2ccccc12 | 0.2% | 17.8µM* | i | i
COc1ccc(-c2noc(-c3cc(C(C)C)[nH]n3)n2)cc1 | . | 20µM* | ? | i
COc1ccc(-c2csc(-n3cccn3)n2)cc1 | 1.9% | 10µM* | i | i
CC(=O)Nc1cc(C(=O)NCc2ccc(C)cc2)ccc1S(=O)(=O)c1ccc(Cl)cc1 | -0.3% | 28.8% | i | i
CCCn1c(NC(=O)c2ccccc2Br)nc2ccccc21 | 10.5% | 15.8µM* | i | i
CC(/C=N/n1c(-c2ccccn2)n[nH]c1=S)=C\c1ccccc1 | -1.5% | 9.3% | i | i
COc1ccc(-c2csc(-c3cccnc3)n2)cc1C | 14.8% | 15.8µM* | i | i
O=C(Cn1c(-c2cncs2)nc2ccccc21)N1CCCCC1 | . | . | . | i
CC(C)c1nnc(NC(=O)c2nc(S(=O)(=O)Cc3ccccc3F)ncc2Cl)s1 | 5.4% | 28.2µM* | i | i
CCC(C)c1ccc(NC(=O)C2CCCN(c3ncccn3)C2)cc1 (stereo not drawn) | . | 12.6µM* | i | i
CCOC(=O)C1CCN(C(=O)c2oc3ccc4c(c3c2C)C(O)CC2(CCCCC2)O4)CC1 (stereo not drawn) | 9.3% | 25.1µM* | i | ?
COc1ccc(CNC(=S)N/N=C(/C)c2ccccc2)cc1 | -18.8% | 17.8µM* | ? | i
O=C(/C=C/c1ccco1)Nc1ccc(Cl)c(-c2nc3cc(Cl)ccc3o2)c1 | . | 15.8% | i | i
Cc1ccc(N2CCN(C(=O)c3ccccc3Br)CC2)c(C)c1 | 6.0% | 15.8µM* | i[9.22 µM] | i
Cc1cccc(N2CCN(C(=O)c3cccc(S(=O)(=O)N4CCCCC4)c3)CC2)c1C | 6.1% | 7.08µM* | i | i
COc1ccc(CCNc2ccc(C(=O)O)cc2[N+](=O)[O-])cc1OC | -0.8% | 2.2% | i | i
O=c1oc(-c2cccs2)nc2sc3c(c12)CCCC3 | -14.5% | -20.1% | i | i
O=C(Nc1nnc(-c2cccs2)o1)c1cccc(Oc2ccccc2)c1 | ? | 3.98µM* | i | i
O=C(c1ccoc1)N1CCN(c2cc(-c3ccccc3)nc3cc(-c4ccccc4)nn23)CC1 | -1.0% | 17.8µM* | i | i
O=C(c1cnn(-c2ccccc2)c1)c1cc(Br)ccc1O | -1.9% | 5.4% | i | .
Cc1cc(C)nc(SCc2nnc(SCc3ccccc3Cl)o2)n1 | 17.8% | 15.8µM* | i | i
O=C(CC1C(=O)OCCN1Cc1ccccc1)Nc1cccc(Cl)c1 (stereo not drawn) | . | 17.8µM* | i | i
Cc1ccc(C)c(N2CCN(C(=O)c3ccc(N4CCCC4=O)cc3)CC2)c1 | 2.4% | 20µM* | i | i
COc1cccc(-c2cn3c(n2)sc2cc(C(=O)NCCCc4ccccc4)ccc23)c1 | . | 29.6% | i | i
COc1ccc(-c2ccccc2)cc1NCc1ccccc1C | -14.9% | 21.2% | i | i
SMILES | aSyn rescue | TDP43 rescue | Abeta rescue | FUS suppressor
Cn1nc(C(=O)NCc2ccccc2Cl)c2c1-c1ccccc1SC2 | . | 6.3% | i | i
Cc1nc(N2CCOCC2)c2c(C(=O)N3CCN(c4cc(Cl)ccc4C)CC3)c(C)oc2n1 | . | 6.0% | i | i
Cc1ccc(Cc2c(-c3ccc(C)cc3)nc3c(C)cc(Br)cn23)cc1 | 13.1% | 6.4% | i | i
Oc1cccc(C=NN=C2c3ccccc3-c3ccccc32)c1 | -27.7% | 28.2µM* | i | .
NNc1nc(-c2ccccc2)nc2sc3c(c12)CCCC3 | -4.2% | -3.5% | i | i
COC(=O)[C@]12C[C@H](CC(=O)NCCCCc3ccccc3)C(=O)N(Cc3ccc(Cl)cc3Cl)C1=C[C@H](C(C)C)O[C@@H]2C1CC1 | . | . | . | i
O=C(NCc1ccccc1)c1ccc2oc(=O)n(Cc3ccccc3)c2c1 | . | 22.4µM* | i | i
Cn1nc(-c2ccccc2)c(CO)c1Oc1cccc(C(F)(F)F)c1 | 3.6% | 11.2µM* | i | i
COc1cc(C(=O)Nc2ccc(OCc3cc(=O)n4cccc(C)c4n3)cc2)cc(OC)c1OC | . | -8.2% | i | i
CCCN(C)CCCOc1cc2nc(N3CCCN(C)CC3)nc(NC3CCN(C)CC3)c2cc1OC | 16.9% | . | . | .
CCOC(=O)Cc1csc(NC(=O)COc2ccc3c(c2)CCC3)n1 | -24.1% | 15.8µM* | ? | i
COc1ccc(Cl)cc1NC(=O)N1CCN(c2ccccc2OC)CC1 | 12.9% | 11.2µM* | i | ?
Cn1nc(C(=O)Nc2cccc(C(=O)NC3CC3)c2)c2ccccc2c1=O | 5.8% | 7.8% | i | i
CC(C)COc1ccc(N)cc1OCC(C)C | -1.6% | 11.2µM* | i | ?
CCCCC(=O)Nc1cc(C)c(O)c(-c2nc3ncccc3o2)c1 | . | 9.6% | i | i
Cc1ccc(C(C)C)c(OCC(=O)Nn2c(=O)[nH]c3ccccc3c2=O)c1 | 15.0% | 0.0% | i | .
NC(=O)N\N=C/C=C/C=C/c1ccc(F)cc1 | 1.0% | 20.6% | i | i
Cc1ccc(Nc2ncc(C(=O)N3CCN(c4cccc(Cl)c4)CC3)c3ccccc23)cc1Cl | . | 15.8µM* | i | ?
Cc1ccc(C(=O)Nc2nc3c(s2)CCCC3)o1 | -27.1% | 14.1µM* | i | i
CCOC(=O)c1c(C)[nH]c(CCC(=O)NCc2ccccc2C)c1C | . | 16.6% | i | i
N#Cc1c(N)nc2c(c1-c1ccc(Br)s1)CCCC2 | -1.8% | 11.5% | i | .
Nc1nc2ccc(Cl)cc2o1 | ? | 7.0% | i | .
O=C(Cn1nc(-c2ccc(Cl)cc2)ccc1=O)NCCc1ccccc1 | 1.5% | 5.2% | i | i
Cc1ccc(-c2noc(-c3ccc(N4CCCC4)c([N+](=O)[O-])c3)n2)cc1 | . | -2.7% | i | i
CCOC(=O)c1nnsc1Nc1ccc(C)c(C)c1 | -4.8% | 11.2µM* | i | i
SMILES | aSyn rescue | TDP43 rescue | Abeta rescue | FUS suppressor
Cc1cc(C(=O)COc2cccnc2[N+](=O)[O-])c(C)n1Cc1cccs1 | 3.8% | -18.1% | i | i
CCOc1ccc(CNC(=O)c2ccc(Sc3ccc(Cl)cc3)c(NC(C)=O)c2)cc1 | -0.6% | 15.8µM*! | i | ?
O=C(CSc1nc2c(cnn2-c2ccc(F)cc2)c(=O)[nH]1)Nc1ccc(Br)cc1 | . | 16.0% | i | i
O=C(c1ccc2c(c1)N(Cc1c(F)cccc1Cl)C(=O)c1ccccc1S2)N1CCCC1 | . | ? | i | ?
O=C1NC(Cc2ccccc2)C(=O)N1Cc1ccccc1 (stereo not drawn) | -4.0% | 9.4% | i | i
Cc1cc(C=O)c(C)n1-c1ccc(N2CCCCC2)c([N+](=O)[O-])c1 | -5.9% | 17.8µM* | i | i
